BAZ2B inh = inhibitors of human BAZ2B bromodomain; AlphaScreen BAZ2B-H3K14Ac peptide displacement; Potency, µM (titrated, usually from 114 µM), usual class: inhibitors; AID 504333; 360,000 tested, 4.4% active; also: nearly all actives have a fitted effect of over 60% in size
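Protein-peptide AlphaScreen: BAZ2B 50 nM, b-H3K14Ac 50 nM, 1x PBS pH 7.4 + 0.01% Tween-20. Preincubation 30 min RT; cpd 30 min RT (top 110 uM); beads 20 min RT, light-protected.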
G9a block = blocks human histone lysine methyltransferase G9a. Q96KQ7. G9a H3K9 monomethylation, AlphaScreen, 2 h. Potency, µM (highest dose often 102 µM), most hits filed as inhibitors. 350,000 tested, 8.8% active. AID 504332; also: nearly all actives have a fitted effect of over 75% in size
Target sequence (Q96KQ7 913-1193 limits assumed): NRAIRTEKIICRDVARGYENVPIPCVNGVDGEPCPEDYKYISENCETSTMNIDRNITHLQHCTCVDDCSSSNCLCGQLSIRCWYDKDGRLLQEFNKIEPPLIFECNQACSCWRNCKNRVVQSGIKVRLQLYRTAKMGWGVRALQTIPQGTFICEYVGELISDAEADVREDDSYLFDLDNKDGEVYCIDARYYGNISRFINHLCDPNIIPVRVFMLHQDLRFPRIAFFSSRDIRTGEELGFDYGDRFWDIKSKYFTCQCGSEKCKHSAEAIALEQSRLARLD
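Quantitative HTS format: methyltransferase activity on a biotin-tagged H3K9 peptide is measured by AlphaScreen, using a rabbit anti-monomethyl-H3K9 antibody with streptavidin donor and anti-IgG acceptor beads. Final levels are 20 nM enzyme, 500 nM peptide, 20 uM SAM; 2 h RT.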
JMJD2A Tudor inh = blocks the human JMJD2A Tudor domain. O75164. AlphaScreen JMJD2A-Tudor / H3K4me3 peptide binding. Potency, µM (titrated, usually from 114 µM), most hits filed as inhibitors. 390,000 tested, 4.4% active; also: nearly all actives have a fitted effect of over 50% in size
Sfp inh = Sfp phosphopantetheinyl transferase inhibition | Q9F4F7 | Biochemical Sfp PPTase activity, qHTS | Potency, µM, actives largely listed as inhibitors | 310,000 tested, 3.5% active;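 also: the enzyme is Sfp with the accession as filed and its product quenches rhodamine fluorescence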
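Sfp 15 nM + cpd, 15 min RT; start w/ rhodamine-CoA 5 uM, BHQ-2-YbbR 12.5 uM (final); 50 mM Hepes pH 7.6, 10 mM MgCl2, 0.01% NP-40, 0.01% BSA; read 525/598 nm at 0 and 30 min.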
HP1b chromo inh = inhibitors of HP1-beta chromodomain binding to methylated histone tails | P83916 | AlphaScreen HP1-beta / biotin-H3K9me3 peptide binding | Potency, µM (titrated, usually from 114 µM), actives largely listed as inhibitors | 390,000 tested, 0.56% active | AID 540317; also: nearly all actives have a fitted effect of over 70% in size
Target sequence (P83916 whole entry, looked up): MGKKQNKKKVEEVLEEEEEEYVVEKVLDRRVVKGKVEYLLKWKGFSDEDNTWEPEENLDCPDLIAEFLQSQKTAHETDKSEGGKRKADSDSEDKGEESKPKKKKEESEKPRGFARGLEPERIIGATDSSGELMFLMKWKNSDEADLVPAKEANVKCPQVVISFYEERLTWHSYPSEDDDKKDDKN
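HP1-beta protein (50 nM final) preincubated 30 min at room temperature with biotinylated H3(1-18)K9me3 peptide (50 nM) in PBS pH 7.4, 0.01% Tween-20, then compound added for 30 min. AlphaScreen streptavidin donor/nickel chelate acceptor beads (10 ug/mL final), 30 min dark, luminescence read.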
PLK1 PBD block = inhibitors of human PLK1 polo-box domain binding. P53350. 360,000 tested, 2.8% active. Plk1 PBD binding of FITC phosphopeptide, fluorescence polarization. Potency, µM, actives largely listed as inhibitors; also: series mostly up to about 57 µM; nearly all actives have a fitted effect of over 65% in size
Numbers stand for hits; . = inactive; ? = inconclusive; / = no result given; ! = a repeat was not active; [ ] = another dose, or the depositor's remark. An excerpt weighted towards active compounds, which were near 12% of everything screened. Calls follow the shape of the dose curve; as a rule, active = well fitted curve in the direction sought with a large enough effect; inconclusive = small, poorly fitted or top-dose-only effect, or another doubt; inactive = no such curve, though single readings can be large; an effect the other way counts as inactive or inconclusive.

SMILES	BAZ2B inh	G9a block	JMJD2A Tudor inh	Sfp inh	HP1b chromo inh	PLK1 PBD block
C/C(=N\N(c1ccccc1)c1ccccc1)c1ccc(O)cc1	50µM	79µM	40µM	.	?	.
N#C/C(C(=O)Nc1ccc(Cl)cc1)=C(/S)Nc1ccccc1	20µM	1.6µM	20µM	0.79µM	?	3.4µM
Cc1ccc(S(=O)(=O)N2C[C@H]3C(=O)C[C@@H](c4ccccc4F)N(S(=O)(=O)c4ccc(C)cc4)[C@H]3C[C@H]2c2ccccc2F)cc1	/	/	/	/	/	.
Nc1ccc(Cc2ccc(N)c(O)c2)cc1O	?	50µM	40µM	.	?	.
CC(C)C[C@@H](N)C(=O)O	/	.	/	.	/	/
COc1ccc(NC(=O)CN2C(=O)NC(C)(C3CC3)C2=O)c(OC)c1 (centres undefined)	.	.	.	/	.	.
CCN(CC)S(=O)(=O)c1ccc(C(=O)NCCN2C(=O)S/C(=C\c3cccnc3)C2=O)cc1	.	?	.	.	.	.
N#CC1=C(SCC(=O)c2ccc(Cl)cc2)NC2=C(C(=O)CCC2)C1c1ccco1 (centres undefined)	?	?	?	45µM	.	.
COc1ccc(CNC(=O)Cc2c(C)c3cc4c(C)coc4cc3oc2=O)cc1	.	.	.	/	.	/
CN(C)c1ccc(SC#N)cc1	.	50µM	.	.	.	?
O=C(CSc1nc2c(c(=O)n1-c1ccc(Cl)cc1)SCC2)Nc1ccc2c(c1)OCCO2	.	45µM	.	.	.	.
Cc1ccc2c(c1)c1nnc(SCC(=O)Nc3cccc(Cl)c3C)nc1n2CC(=O)O	50µM	?	?	.	.	.
C[n+]1ccccc1/C=C1\Sc2ccccc2N1CCO	?	50µM	?	.	.	.
N#Cc1c(-c2ccco2)cc(-c2ccccc2)[nH]c1=O	71µM	/	?	?	.	.
CCOc1ccc(N(CC(=O)Nc2ccc(OC)cc2)S(=O)(=O)c2ccc(Cl)cc2)cc1	.	.	.	/	.	/
Cc1cccc(CNc2ncnc3ccc(-c4ccc5c(ccn5C)c4)cc23)c1	?	.[12.7 µM]	/	/	/	/
O=[N+]([O-])c1ccc(CSc2nnc(Cc3ccccc3)o2)cc1	.	44.7µM	.	.	.	?
O=C1C=C(NCc2ccc(Cl)cc2)CC(c2ccco2)C1 (centres undefined)	50µM	.	?	.	?	.
CC(C)(C)NC(=O)CSc1nc2cccnc2n1C1CCCCC1	.	.	.	.	.	.
O=C(O)C1Nc2c(C(=O)N3CCOCC3)cccc2C2C=CCC12 (centres undefined)	20µM	8.9µM	11µM	7.1µM	40µM	12µM
Cc1cc(Br)ccc1OCCCCN1CCC(C)CC1	?	11.2µM	2.51µM	.	?	.
CC(=O)Nc1ccc(SCC(=O)NCC2(N3CCCCC3)CCCCC2)cc1	/	/	.	/	.	12µM
O=C1OC(c2ccccc2)/C(=C(/O)c2ccc(Cl)cc2)C1=O (centres undefined)	?	.[12.7 µM]	25µM	.	.	.
Cc1ccc(S(=O)(=O)Oc2ccc(/C=C3\C(=N)N4N=C(S(C)(=O)=O)SC4=NC3=O)cc2)cc1	50.1µM	12.6µM	35.5µM	.	.	15µM
N#C/C(=C/c1ccncc1)c1nc2ccccc2c(=O)[nH]1	.	45µM	.	.	.	.
SMILES	BAZ2B inh	G9a block	JMJD2A Tudor inh	Sfp inh	HP1b chromo inh	PLK1 PBD block
O=C(NCCN1C(=O)S/C(=C\c2ccc(F)cc2)C1=O)C1CCN(S(=O)(=O)c2cccs2)CC1	.	.	?	.	.	26.7µM
Cc1cc(NS(=O)(=O)c2ccc(NC(=O)CN3C(=O)NC(C)(c4ccccc4)C3=O)cc2)nc(C)n1 (centres undefined)	.	14µM	.	/	.	.
Cc1c(Cl)cccc1Nc1ccccc1C(=O)O	.	45µM!	.	.	.	.
CC(/C=N/Nc1nnc(C)c(=O)[nH]1)=C\c1ccccc1	.	10µM	.	?	.	.
O=c1[nH][nH]c(C(F)(F)F)c1/C=N/N1CCOCC1	.	39.8µM	.	.	.	.
COc1cccc(CNC(=O)CCC2CCCN(C(=O)c3cc(C)on3)C2)c1 (centres undefined)	.	.	.	.	.	.
CN(C)CCNC(=O)c1cccc2ccc(-c3ccc(-c4ccccc4)cc3)nc12	/	/	56µM	/	.	.
CC(C(=O)Nc1ccccc1C(F)(F)F)N1CCN(C)CC1 (centres undefined)	79.4µM	.[0.501 µM]	25.1µM	.	?	.
CC1CN(S(=O)(=O)c2cccc(C(=O)Nc3cc(Cl)ccc3N3CCOCC3)c2)CC(C)O1 (centres undefined)	.	.	.	/	.	.
Oc1c(Br)cc(Cl)cc1C=Nc1ccccc1Br	.	4µM	.	.	.	?
O=C(c1cc(-c2ccncc2)nc2ccccc12)N1CCN(Cc2ccccc2)CC1	/	/	.	/	.	.
COc1ccc(C(=O)c2oc3ccccc3c2NC(=O)COc2ccccc2)cc1	.	.	.	/	.	/
CCN1C(=O)/C(=C2/Sc3ccccc3N2CC)SC1=S	.	/	.	.	.	.
CC1CCN(C(=O)c2[nH]cnc2C(=O)NCC(=O)OC(C)(C)C)CC1	.	.	.	.	.	.
CCOc1ccc(-c2cc(C(=O)N/N=C(\C)c3cccnc3)c3ccccc3n2)c(OCC)c1	.	?	.	.	.	.
Cc1ccc2c(=O)cc(C(=O)Nc3sc4c(c3C(N)=O)CCCC4)oc2c1	.	.	.	/	.	/
CCN1CCN(CCCOc2ccc(-c3ccccc3)cc2)CC1	.	.	.	.	.	.
Cc1ccccc1CN1C2=NCCN2c2ccccc21	.	.[12.7 µM]	.[11.4 µM]	.	.	26.7µM
O=C(C1CCN(Cc2ccc(F)cc2)CC1)N(CCO)Cc1ccccc1	.	?	3.55µM	.	.	.
O=c1[nH]c(SCc2c(F)cccc2Cl)nc2c1CCCC2	?	.	.	/	.	/
COc1ccc(C2=CC(=O)C=CC2=O)cc1	10µM	1.26µM	/	3.16µM	/	/
CSc1nnc(-c2sc(-c3ccccc3)nc2C)n1C	.	.	.	.	.	.
COc1ccccc1CN1CCC2(CC1)CCN(S(C)(=O)=O)CC2	/	.[12.7 µM]	/	.	/	/
Nc1ccc(NC2C[C@@H](C(=O)O)NC2=O)cc1 (some centres undefined)	.	50.1µM	.	.	.	.
CCN1CCc2c(sc(NC(=S)NC(=O)c3ccc(Cl)cc3)c2C(N)=O)C1	.	32µM	?	16µM	.	?
COc1ccc(C(=O)C2CCCN(C(=O)Cn3ccc(C)n3)C2)cc1OC (centres undefined)	.	.[0.501 µM]	.	.	.	.
O=C(Nc1nc2n(n1)C(c1ccc(Cl)cc1)C=C(c1ccccc1)N2)c1ccco1 (centres undefined)	.	.	.	/	.	/

High-throughput results deposited in PubChem BioAssay by National Center for Advancing Translational Sciences (NCATS).
